Only some compounds are listed: those with a hit (about 4.8% of all), similar ones and a draw of the others.
hgDAF12 agonist: hgDAF-12 agonism, primary luciferase screen; AID 687014; HEK293 GAL4-hgDAF12 UAS-luciferase reporter, agonist luminescence; normalized to butyrate control; activation, % at 6.8 µM; 1.8% of 370,000 active;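 active = activation above a cutoff set at the mean of all screened compounds plus 3 SD, cut at about 10% in these data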
DAX1 inh-1: inhibitors of DAX1 repression of SF-1 activated StAR promoter | 1.1% of 370,000 active | inhibition, % at 6.8 µM | AID 652010 | HEK293T StAR-luciferase reporter, SF-1/DAX-1 repression relief;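 active = inhibition above the mean over all tested compounds plus 3 SD, cut at about 3.6% in these data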;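 note: higher inhibition means more luminescence from relief of DAX-1 repression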
hcDAF12 agonist: activates DAF-12 receptor from parasite H. contortus. HEK293 hcDAF-12 lit1-tk-luc reporter, luminescence; 0% DMSO, 100% Δ7-dafachronic acid. activation, % at 6.8 µM. 1.4% of 370,000 active. AID 652067;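 active = activation above the mean of all tested compounds plus 3 SD, cut at about 5.5% in these data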
SMARCA2 act: activators of SMARCA2 function; MG213 cells, MMTV-luciferase reporter, dexamethasone, overnight; activation, % at 9.1 µM; 1% of 370,000 active; in the data active = activation above about 7.8%
DAX1 inh-2: inhibits human nuclear receptor DAX1 | P51843 | HEK293 Gal4-DAX1 luciferase reporter, luminescence | inhibition, % at 6.75 µM | 0.99% of 340,000 active;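 active = inhibition above the mean over all tested compounds plus 3 SD, cut at about 4.2% in these data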;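 note: inhibition shows as a rise in luminescence from relieved DAX1 repression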
Target sequence (P51843 207-470 limits assumed): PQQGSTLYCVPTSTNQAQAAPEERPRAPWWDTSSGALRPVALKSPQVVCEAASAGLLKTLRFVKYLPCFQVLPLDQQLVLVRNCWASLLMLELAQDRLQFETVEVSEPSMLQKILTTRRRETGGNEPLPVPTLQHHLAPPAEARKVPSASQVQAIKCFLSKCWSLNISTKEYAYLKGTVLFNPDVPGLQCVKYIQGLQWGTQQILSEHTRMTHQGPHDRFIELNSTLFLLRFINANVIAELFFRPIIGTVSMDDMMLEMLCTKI
ssDAF12 agonist: S. stercoralis DAF-12 activation, primary screen | 1% of 370,000 active | activation, % at 6.8 µM | HEK293 ssDAF-12/GRIP1 lit1-tk-luc reporter, luminescence; % of 3 µM dafachronic acid response | AID 652126;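 active = activation above the mean over all tested compounds plus 3 SD, cut at about 0.9% in these data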
Numbers stand for hits.

`O=C(N/N=C/c1cc([N+](=O)[O-])ccc1O)C12CC3CC(CC(C3)C1)C2` gave hgDAF12 agonist inactive, DAX1 inh-1 inactive, hcDAF12 agonist inactive, SMARCA2 act inactive, DAX1 inh-2 4.2 and ssDAF12 agonist inactive.
Screening O=C(CC(=O)Nc1ccccc1)Nc1ccccc1 returned hgDAF12 agonist inactive, DAX1 inh-1 inactive, hcDAF12 agonist inactive, SMARCA2 act inactive, DAX1 inh-2 4.3 and ssDAF12 agonist inactive.
For COC(=O)c1sccc1NC(=O)c1cc(-c2ccc(C)cc2)nc2ccccc12 the results were hgDAF12 agonist inactive, DAX1 inh-1 inactive, hcDAF12 agonist inactive, SMARCA2 act inactive, DAX1 inh-2 inactive and ssDAF12 agonist 1.1.
Screening CCOC(=O)Cn1cc(CN2CCS(=O)(=O)N(Cc3ccc(Cl)cc3)C(C(=O)OC)C2)nn1 (stereo not drawn) returned hgDAF12 agonist inactive, DAX1 inh-1 inactive, hcDAF12 agonist inactive, SMARCA2 act inactive and ssDAF12 agonist inactive.
Screening O=C(COc1ccccc1Cl)Nc1cccnc1 returned hgDAF12 agonist 11.7, DAX1 inh-1 inactive, hcDAF12 agonist inactive, SMARCA2 act inactive, DAX1 inh-2 inactive and ssDAF12 agonist inactive.
Cn1c(COc2ccccc2)nnc1SCC(=O)Nc1ccc(S(=O)(=O)Nc2nccs2)cc1 was read as hgDAF12 agonist inactive, DAX1 inh-1 inactive, hcDAF12 agonist inactive, SMARCA2 act inactive and ssDAF12 agonist inactive.
Cc1cccc(NC(=O)OC2CC3CC2[C@H]2CCCCN2C3)c1 (stereo partly drawn) was read as hgDAF12 agonist inactive, DAX1 inh-1 inactive, hcDAF12 agonist inactive, SMARCA2 act inactive and ssDAF12 agonist inactive.
For Cc1ccccc1NC(=O)CSc1nnc(-c2ccccn2)o1 the results were hgDAF12 agonist inactive, DAX1 inh-1 inactive, hcDAF12 agonist inactive, SMARCA2 act inactive, DAX1 inh-2 inactive and ssDAF12 agonist inactive.
Screening COc1ccccc1Cc1c(-c2ccc(OC)c(OC)c2)nc2c3ccccc3ccn12 returned hgDAF12 agonist inactive, DAX1 inh-1 inactive, hcDAF12 agonist inactive, SMARCA2 act inactive and ssDAF12 agonist inactive.
`O=C(NCCc1ccccc1)c1cc2ncc(Br)cn2n1` gave hgDAF12 agonist inactive, DAX1 inh-1 inactive, hcDAF12 agonist inactive, SMARCA2 act 8.1, DAX1 inh-2 inactive and ssDAF12 agonist inactive.
CCOc1ccc(N(CC(=O)Nc2ccc(C)c(C)c2)S(C)(=O)=O)cc1 was read as hgDAF12 agonist inactive, DAX1 inh-1 inactive, hcDAF12 agonist inactive, SMARCA2 act inactive, DAX1 inh-2 8.9 and ssDAF12 agonist inactive.
For NNC(=O)c1cccc(COc2cccc(Br)c2)c1 the results were hgDAF12 agonist inactive, DAX1 inh-1 inactive, hcDAF12 agonist inactive, SMARCA2 act inactive, DAX1 inh-2 inactive and ssDAF12 agonist inactive.
For COC(=O)[C@]12C[C@H](CC(=O)NCC3CCCCC3)C(=O)N(CCc3ccc(OC)c(OC)c3)C1=C[C@H](C(C)(C)C)O[C@@H]2C the results were hgDAF12 agonist inactive, DAX1 inh-1 inactive, hcDAF12 agonist inactive, SMARCA2 act inactive and ssDAF12 agonist inactive.
Screening COc1ccc(Nc2nnc(SCC(=O)NC3CCS(=O)(=O)C3)s2)cc1 (stereo not drawn) returned hgDAF12 agonist inactive, DAX1 inh-1 3.6, hcDAF12 agonist inactive, SMARCA2 act inactive, DAX1 inh-2 inactive and ssDAF12 agonist inactive.
Cc1csc(NC(=O)c2nc3nc(C)cc(C)n3n2)n1 was read as hgDAF12 agonist inactive, DAX1 inh-1 inactive, hcDAF12 agonist inactive, SMARCA2 act inactive, DAX1 inh-2 inactive and ssDAF12 agonist inactive.
O=C(COCc1ccncc1)N1CCN(c2ccc(F)cc2Cl)CC1 was read as hgDAF12 agonist inactive, DAX1 inh-1 inactive, hcDAF12 agonist inactive, SMARCA2 act inactive and ssDAF12 agonist inactive.
`COc1ccc(NC(=O)C2CCCN(c3nccc(C)n3)C2)cc1` (stereo not drawn) gave hgDAF12 agonist inactive, DAX1 inh-1 inactive, hcDAF12 agonist inactive, SMARCA2 act inactive, DAX1 inh-2 inactive and ssDAF12 agonist inactive.
COc1ccc(OC)c(-c2nnc(SCC(=O)N3CCCC3)o2)c1 was read as hgDAF12 agonist inactive, DAX1 inh-1 inactive, hcDAF12 agonist inactive, SMARCA2 act inactive, DAX1 inh-2 4.9 and ssDAF12 agonist inactive.

High-throughput results (PubChem BioAssay)
